# Laboratory results as given in PubChem BioAssay AID504521 (NMMLSC, 2011).
# Some of the results follow. A number with no mark means an inactive call.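 Rule for the calls: active = compounds whose bead fluorescence drops by more than 37 kMESF across the dose range, marking them as dye quenchers; inactive = the rest.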
# Assay: quenching of fluorescent RNA aptamer on beads, dose response, artefact control for GRK2 RNA aptamer inhibitor project, biochemical, cherry pick 1, bead-based flow cytometry (AID 504521)
# Details: active compounds read high
smiles,measurement,value
COc1ccc(N2C(=O)/C(=C/c3ccco3)C(=O)NC2=S)cc1,fluorescence change (kMESF span),12 kMESF
